# Test results: the supplement of paper PMC11732987, “Enantioselective OTUD7B fragment discovery through chemoproteomics screening and high-throughput optimisation” (Communications Chemistry, 2025)
# Values without a mark were called inactive.
# Legend:
# Assay in all cases: log2 ratio of Biotin-Ahx-Ub-VS probe labelling (fragment/DMSO); higher = less target engagement (more negative = stronger competition), active = hit call of the paper (q ≤ 0.05, log2 ratio ≤ -1)
# Settings in all cases: compound concentration: 200 uM; treatment time: 3 h
# USP19 = biological target: T1, USP19 (UniProt O94966)
# T1 sequence (whole entry): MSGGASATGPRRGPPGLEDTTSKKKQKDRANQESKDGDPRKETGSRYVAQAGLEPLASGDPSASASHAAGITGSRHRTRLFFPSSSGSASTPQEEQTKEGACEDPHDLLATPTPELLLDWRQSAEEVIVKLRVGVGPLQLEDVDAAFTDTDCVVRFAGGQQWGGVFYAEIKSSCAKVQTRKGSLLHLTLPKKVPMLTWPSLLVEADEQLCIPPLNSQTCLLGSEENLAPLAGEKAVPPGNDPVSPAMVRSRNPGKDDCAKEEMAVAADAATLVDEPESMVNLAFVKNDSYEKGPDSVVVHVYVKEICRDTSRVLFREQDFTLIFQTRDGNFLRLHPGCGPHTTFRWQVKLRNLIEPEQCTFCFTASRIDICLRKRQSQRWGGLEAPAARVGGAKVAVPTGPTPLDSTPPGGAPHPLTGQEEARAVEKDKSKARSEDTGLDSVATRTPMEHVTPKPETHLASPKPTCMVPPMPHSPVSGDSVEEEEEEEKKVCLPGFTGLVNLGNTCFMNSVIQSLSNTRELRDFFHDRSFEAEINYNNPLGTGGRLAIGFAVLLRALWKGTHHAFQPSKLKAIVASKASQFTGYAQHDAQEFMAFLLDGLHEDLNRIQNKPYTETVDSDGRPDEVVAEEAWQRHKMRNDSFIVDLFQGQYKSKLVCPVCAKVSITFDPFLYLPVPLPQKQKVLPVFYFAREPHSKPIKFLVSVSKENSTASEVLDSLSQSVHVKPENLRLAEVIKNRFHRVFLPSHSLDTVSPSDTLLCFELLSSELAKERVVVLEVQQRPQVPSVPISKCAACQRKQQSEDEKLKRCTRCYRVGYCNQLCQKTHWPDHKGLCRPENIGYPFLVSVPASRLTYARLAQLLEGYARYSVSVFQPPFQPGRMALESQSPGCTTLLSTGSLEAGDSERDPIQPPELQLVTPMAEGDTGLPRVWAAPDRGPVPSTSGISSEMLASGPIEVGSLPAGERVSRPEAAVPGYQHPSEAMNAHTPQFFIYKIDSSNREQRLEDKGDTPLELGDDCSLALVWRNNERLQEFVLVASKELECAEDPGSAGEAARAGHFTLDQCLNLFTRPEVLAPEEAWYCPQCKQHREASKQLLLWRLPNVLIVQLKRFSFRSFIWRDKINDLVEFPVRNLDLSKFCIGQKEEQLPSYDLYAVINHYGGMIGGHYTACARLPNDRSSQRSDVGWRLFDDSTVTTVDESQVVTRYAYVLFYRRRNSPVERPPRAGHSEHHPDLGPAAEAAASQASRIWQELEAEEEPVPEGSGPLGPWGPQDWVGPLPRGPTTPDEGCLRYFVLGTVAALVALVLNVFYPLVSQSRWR
# Summary of the method: (§1)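 HEK293T lysate (495 µg per sample, in Tris/CHAPS/IGEPAL buffer with protease inhibitors) was treated in triplicate with fragment at 200 µM or with DMSO for 3 h. It was then treated with Biotin-Ahx-Ub-VS (0.5 µM final) for 1 h. Labelled DUBs were NeutrAvidin-enriched, digested with LysC and trypsin, and run by diaPASEF LC-MS/MS. Spectronaut label-free quantities were global-median-normalised. Values are average log2 ratios fragment/DMSO by unpaired t-test, using proteins with ≥2 unique peptides.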
# USP24 = USP24 (UniProt Q9UPU5)
# Summary of the method: as §1
# USP25 = biological target: T2, USP25 (UniProt Q9UHP3)
# T2 sequence (whole entry): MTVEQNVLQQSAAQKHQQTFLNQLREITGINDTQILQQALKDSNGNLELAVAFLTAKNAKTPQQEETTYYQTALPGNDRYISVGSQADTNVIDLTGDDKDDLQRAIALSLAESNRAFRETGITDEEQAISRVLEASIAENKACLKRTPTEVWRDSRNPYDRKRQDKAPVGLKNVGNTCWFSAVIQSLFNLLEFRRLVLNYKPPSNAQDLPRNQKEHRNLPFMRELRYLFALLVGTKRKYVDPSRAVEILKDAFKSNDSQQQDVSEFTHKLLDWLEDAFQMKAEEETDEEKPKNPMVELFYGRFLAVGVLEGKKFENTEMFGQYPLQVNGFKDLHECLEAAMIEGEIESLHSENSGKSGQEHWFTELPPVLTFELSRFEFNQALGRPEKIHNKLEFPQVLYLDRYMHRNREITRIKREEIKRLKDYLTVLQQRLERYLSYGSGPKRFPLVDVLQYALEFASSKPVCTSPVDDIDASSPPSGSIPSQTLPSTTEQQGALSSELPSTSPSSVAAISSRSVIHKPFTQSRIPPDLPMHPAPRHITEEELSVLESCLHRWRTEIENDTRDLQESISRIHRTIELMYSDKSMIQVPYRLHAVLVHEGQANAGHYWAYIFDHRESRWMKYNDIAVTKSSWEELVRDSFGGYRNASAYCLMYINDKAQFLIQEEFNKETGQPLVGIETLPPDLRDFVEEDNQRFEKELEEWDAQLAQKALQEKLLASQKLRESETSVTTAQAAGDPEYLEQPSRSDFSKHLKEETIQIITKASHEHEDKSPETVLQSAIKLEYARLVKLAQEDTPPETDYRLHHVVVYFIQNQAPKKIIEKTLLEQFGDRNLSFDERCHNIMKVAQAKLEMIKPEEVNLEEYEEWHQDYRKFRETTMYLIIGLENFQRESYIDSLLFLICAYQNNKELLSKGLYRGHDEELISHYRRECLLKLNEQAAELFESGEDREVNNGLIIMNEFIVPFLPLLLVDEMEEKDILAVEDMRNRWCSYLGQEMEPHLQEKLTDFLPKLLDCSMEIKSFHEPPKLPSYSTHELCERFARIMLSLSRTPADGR
# Summary of the method: as §1
# USP28 = biological target: T3, USP28 (UniProt Q96RU2)
# T3 sequence (whole entry): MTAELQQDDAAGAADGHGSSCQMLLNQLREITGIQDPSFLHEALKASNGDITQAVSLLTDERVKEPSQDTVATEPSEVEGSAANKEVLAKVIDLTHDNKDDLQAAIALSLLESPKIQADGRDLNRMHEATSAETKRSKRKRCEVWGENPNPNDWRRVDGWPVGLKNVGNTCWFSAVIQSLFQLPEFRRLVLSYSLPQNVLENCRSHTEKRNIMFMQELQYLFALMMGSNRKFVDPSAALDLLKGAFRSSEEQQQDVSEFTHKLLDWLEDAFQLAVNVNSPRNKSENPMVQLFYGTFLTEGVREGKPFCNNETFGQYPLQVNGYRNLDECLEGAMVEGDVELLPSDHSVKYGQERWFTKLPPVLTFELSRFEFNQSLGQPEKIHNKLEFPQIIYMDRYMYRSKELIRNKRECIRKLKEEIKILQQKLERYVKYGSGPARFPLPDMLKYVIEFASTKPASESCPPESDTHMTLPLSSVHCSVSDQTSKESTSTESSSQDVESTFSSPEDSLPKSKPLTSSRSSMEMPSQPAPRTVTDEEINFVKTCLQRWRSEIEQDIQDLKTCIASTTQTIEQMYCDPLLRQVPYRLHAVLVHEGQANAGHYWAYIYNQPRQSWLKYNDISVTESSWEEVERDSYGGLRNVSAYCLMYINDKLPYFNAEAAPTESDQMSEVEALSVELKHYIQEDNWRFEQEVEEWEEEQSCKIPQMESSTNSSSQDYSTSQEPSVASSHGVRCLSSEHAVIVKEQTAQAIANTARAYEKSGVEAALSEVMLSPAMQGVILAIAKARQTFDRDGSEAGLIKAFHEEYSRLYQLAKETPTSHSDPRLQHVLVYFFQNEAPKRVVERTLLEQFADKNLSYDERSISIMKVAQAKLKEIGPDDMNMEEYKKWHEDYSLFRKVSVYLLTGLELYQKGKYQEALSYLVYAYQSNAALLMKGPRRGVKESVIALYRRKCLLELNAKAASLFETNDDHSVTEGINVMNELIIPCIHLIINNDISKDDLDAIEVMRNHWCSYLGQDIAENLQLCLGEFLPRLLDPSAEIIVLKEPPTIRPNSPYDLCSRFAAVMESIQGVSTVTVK
# Summary of the method: as §1
# Sequence of USP24 (Q9UPU5 whole entry): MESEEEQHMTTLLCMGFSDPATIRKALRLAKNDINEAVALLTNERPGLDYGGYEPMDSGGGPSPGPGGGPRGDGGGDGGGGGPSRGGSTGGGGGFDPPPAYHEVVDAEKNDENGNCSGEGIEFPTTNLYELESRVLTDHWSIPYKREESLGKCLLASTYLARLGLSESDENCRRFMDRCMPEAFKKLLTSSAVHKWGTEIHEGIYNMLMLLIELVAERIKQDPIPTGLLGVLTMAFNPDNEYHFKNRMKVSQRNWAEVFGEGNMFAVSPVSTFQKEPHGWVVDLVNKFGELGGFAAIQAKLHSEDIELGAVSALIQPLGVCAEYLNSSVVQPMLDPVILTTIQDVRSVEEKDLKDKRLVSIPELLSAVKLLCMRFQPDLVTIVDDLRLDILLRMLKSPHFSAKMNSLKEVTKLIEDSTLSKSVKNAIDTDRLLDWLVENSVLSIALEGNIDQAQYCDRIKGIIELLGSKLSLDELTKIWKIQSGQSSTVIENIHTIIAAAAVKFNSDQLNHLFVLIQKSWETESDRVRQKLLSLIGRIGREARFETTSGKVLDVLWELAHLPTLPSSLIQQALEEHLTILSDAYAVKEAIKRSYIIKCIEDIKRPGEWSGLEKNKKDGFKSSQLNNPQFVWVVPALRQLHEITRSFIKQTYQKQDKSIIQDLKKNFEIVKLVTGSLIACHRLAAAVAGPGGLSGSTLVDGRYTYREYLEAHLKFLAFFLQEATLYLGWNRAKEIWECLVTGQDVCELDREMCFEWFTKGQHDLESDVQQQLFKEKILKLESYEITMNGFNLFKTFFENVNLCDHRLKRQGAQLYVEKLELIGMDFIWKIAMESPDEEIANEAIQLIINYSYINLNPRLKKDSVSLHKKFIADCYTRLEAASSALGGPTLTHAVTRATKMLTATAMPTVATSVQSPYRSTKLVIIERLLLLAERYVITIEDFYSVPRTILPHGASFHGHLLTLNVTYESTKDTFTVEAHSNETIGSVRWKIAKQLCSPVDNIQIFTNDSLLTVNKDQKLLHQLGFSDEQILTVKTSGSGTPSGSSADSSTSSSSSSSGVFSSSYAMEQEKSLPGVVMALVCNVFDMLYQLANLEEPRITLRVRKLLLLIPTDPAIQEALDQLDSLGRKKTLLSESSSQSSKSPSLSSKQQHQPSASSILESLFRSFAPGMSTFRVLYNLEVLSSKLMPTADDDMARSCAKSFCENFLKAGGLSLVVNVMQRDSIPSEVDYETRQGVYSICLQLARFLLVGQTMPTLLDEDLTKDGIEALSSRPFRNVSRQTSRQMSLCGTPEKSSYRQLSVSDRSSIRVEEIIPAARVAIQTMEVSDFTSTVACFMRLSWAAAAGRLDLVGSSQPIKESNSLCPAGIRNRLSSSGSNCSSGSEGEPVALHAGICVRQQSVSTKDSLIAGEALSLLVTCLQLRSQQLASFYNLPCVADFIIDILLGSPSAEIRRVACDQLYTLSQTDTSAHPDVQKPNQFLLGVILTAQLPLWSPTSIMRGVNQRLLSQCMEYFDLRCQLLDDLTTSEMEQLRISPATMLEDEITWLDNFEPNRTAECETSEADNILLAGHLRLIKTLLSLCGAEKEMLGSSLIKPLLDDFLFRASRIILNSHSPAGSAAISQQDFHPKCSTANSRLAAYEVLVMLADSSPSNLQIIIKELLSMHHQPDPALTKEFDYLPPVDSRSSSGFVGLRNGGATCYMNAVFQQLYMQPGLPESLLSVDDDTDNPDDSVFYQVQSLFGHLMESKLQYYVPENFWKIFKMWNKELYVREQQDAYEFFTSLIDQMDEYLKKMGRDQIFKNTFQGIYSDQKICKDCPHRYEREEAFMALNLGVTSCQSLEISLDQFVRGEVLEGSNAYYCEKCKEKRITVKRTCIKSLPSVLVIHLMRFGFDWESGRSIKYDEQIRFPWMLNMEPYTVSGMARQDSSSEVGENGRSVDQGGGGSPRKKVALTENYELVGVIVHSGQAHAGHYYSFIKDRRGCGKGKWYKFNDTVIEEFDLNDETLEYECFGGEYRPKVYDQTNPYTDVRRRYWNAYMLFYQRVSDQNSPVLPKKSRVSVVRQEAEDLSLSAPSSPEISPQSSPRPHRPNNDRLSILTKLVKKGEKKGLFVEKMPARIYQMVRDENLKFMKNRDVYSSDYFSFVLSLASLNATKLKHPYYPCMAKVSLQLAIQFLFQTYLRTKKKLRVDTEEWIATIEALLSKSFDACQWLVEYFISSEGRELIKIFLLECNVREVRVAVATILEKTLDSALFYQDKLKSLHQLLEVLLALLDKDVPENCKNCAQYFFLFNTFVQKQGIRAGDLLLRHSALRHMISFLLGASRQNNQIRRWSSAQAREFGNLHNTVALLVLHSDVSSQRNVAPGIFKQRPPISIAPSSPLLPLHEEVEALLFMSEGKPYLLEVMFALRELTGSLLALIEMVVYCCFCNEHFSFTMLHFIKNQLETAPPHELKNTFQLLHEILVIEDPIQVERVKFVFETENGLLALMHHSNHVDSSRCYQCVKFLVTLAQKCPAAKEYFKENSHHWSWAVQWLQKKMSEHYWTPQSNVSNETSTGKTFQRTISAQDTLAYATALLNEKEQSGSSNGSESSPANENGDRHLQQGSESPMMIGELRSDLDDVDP
smiles,measurement,setting,value
N#Cc1ccccc1N1CCN(C(=O)CCl)CC1,log2 ratio of Biotin-Ahx-Ub-VS probe labelling,USP19,-0.813
same,log2 ratio of Biotin-Ahx-Ub-VS probe labelling,USP24,-1.15 (active)
same,log2 ratio of Biotin-Ahx-Ub-VS probe labelling,USP25,-0.657
same,log2 ratio of Biotin-Ahx-Ub-VS probe labelling,USP28,-1.05
